Source: PubChem BioAssay
Only some compounds are listed: those with a hit (about 28% of all), similar ones and a draw of the others.
CYP2C9 act – human CYP2C9 activators, primary screen, biochemical, luminescence; 96,000 compounds, 1.4% hits; recombinant CYP2C9, luciferin-H conversion; hits give high values; factor 1 = untreated enzyme, 0 = blocked; AID 1024, 2008; Cytochrome P450 2C9 (Homo sapiens), P11712; activation factor at 5 µM;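 active means activation factor of 2 or more for CYP2C9 at a 5 µM dose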;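 further: 0 = sulfaphenazole-blocked wells and 1 = vehicle-only wells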
CYP2C19 inhib – blockers of cytochrome P450 2C19 activity – biochemical, luminescence, ADME assay, primary screen; CYP2C19 Supersomes, luciferin-H EGE luminescence, 30 min; 96,000 compounds, 21% hits; P33261; inhibition, % at 5 µM;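 active means CYP2C19 inhibition above a set limit at 5 µM in the primary screen, cut at about 50% in these data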;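 further: plate controls were negative control wells for no effect and 2.5 mM tranylcypromine positive control for full effect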
CD11b adhes inh – inhibitors of CD11b/CD18 adhesion to fibrinogen, primary screen, K562 cells, luminescence; ATPlite luminescence; Mn2+ added to activate the integrin; 93,000 compounds, 0.54% hits; inhibition, % at 10 µM; Integrin beta-2 (Homo sapiens) + Integrin alpha-M (Homo sapiens), P05107+P11215;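 active means primary inhibition of 50% or more at 10 µM, then 40% or more on retest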
Target sequence (P05107 whole entry, looked up, other chains not shown): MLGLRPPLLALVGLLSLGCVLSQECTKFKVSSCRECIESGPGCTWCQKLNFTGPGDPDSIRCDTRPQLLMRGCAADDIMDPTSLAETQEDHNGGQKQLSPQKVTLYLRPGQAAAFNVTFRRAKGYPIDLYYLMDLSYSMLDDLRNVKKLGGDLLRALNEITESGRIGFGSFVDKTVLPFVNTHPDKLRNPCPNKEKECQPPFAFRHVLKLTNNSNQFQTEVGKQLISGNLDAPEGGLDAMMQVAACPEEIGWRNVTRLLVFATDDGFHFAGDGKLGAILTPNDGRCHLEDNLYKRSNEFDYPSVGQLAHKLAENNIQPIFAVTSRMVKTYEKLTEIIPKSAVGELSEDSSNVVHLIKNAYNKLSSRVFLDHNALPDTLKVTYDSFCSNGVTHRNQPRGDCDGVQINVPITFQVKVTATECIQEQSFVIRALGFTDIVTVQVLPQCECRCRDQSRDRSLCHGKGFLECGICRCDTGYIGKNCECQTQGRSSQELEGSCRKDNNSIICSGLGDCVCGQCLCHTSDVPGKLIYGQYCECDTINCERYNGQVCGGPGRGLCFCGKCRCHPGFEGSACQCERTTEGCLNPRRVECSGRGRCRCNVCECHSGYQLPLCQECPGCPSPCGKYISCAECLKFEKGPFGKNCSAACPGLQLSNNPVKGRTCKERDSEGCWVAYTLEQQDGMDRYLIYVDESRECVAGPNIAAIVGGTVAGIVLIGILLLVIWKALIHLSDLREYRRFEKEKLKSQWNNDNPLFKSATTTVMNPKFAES
CYP2C9 inh – blockers of cytochrome P450 2C9 activity – biochemical, luminescence, ADME assay, primary screen | AID 777, 2007 | 96,000 compounds, 20% hits | CYP2C9 Supersomes, luciferin-H conversion | inhibition, % at 5 µM | P11712;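 active means blocking of liver enzyme CYP2C9 beyond about 50% at 5 µM, limit read from the data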
CYP2C19 act – human CYP2C19 activators, primary screen, biochemical, luminescence | Cytochrome P450 2C19 (Homo sapiens), P33261 | activation factor at 5 µM | recombinant CYP2C19, luciferin-H EGE luminescence; hits give high values; 0 = fully inhibited enzyme, 1 = untreated enzyme | 96,000 tested, under 10 active;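 active means activation factor of at least 2 at 5 µM in the primary screen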;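 further: 0 = wells with 2.5 mM tranylcypromine and 1 = vehicle-only wells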
CD11b adhes enh – enhancers of CD11b/CD18 adhesion to fibrinogen, primary screen, K562 cells, luminescence; Integrin beta-2 (Homo sapiens) + Integrin alpha-M (Homo sapiens), P05107+P11215; ATPlite luminescence; activation, % at 10 µM; 93,000 compounds, 0.07% hits;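 active means 10 µM primary screen giving 50% or more activity, confirmed by 40% or more on retest at that dose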
An asterisk follows results filed as active; . = no result shown.

SMILES	CYP2C9 act	CYP2C19 inhib	CD11b adhes inh	CYP2C9 inh	CYP2C19 act	CD11b adhes enh
Cc1cccc(OCCCC(=O)Nc2ccc3c(c2)OCO3)c1	0.5	68.6*	0.8	53.9*	0.3	0.2
Cc1ccnc(SCC(=O)Nc2sc3c(c2C#N)CCCC3)n1	0.8	5.1	15.0	22.6	0.9	-2.1
CC1(C)CC(=O)C(CC2=C(O)CC(C)(C)CC2=O)=C(O)C1	0.7	85.7*	-11.8	26.1	0.1	-3.2
COc1ccc(C2C(C#N)=C(N)OC3=C2C(=O)CC(C)(C)C3)c([N+](=O)[O-])c1OC (centres undefined)	0.3	20.6	.	70.9*	0.8	.
C/C(=N\OCC(=O)NC12CC3CC(CC(C3)C1)C2)c1cc2ccccc2o1	.	.	58.8	.	.	-6.3
Cc1ccccc1N1C(=O)C2ON(c3ccccc3)C(c3cccnc3)C2C1=O (centres undefined)	0.5	75.0*	-10.3	51.9*	0.3	-2.1
CNc1nc(N2CCc3ccccc32)ncc1F	0.8	81.6*	-12.5	24.4	0.2	-6.5
O=C(Nc1nnc(C2CC2)s1)c1cc(-c2ccccc2)nn1-c1ccccc1	0.7	20.7	8.5	34.1	0.8	-5.3
Cc1cc(S(=O)(=O)NCCN(C)C)c(C)s1	0.9	-1.5	.	5.9	1	.
CN(CC(=O)N1CCN(c2ccccc2F)CC1)S(=O)(=O)c1cnc[nH]1	0	98.6*	-1.9	100.1*	0	-3.2
N#Cc1cn(-c2ccccc2)nc1C(=O)c1ccccc1	1	50.3*	6.8	-0.5	0.5	-3.5
Cc1ccc(NC(=O)C(=O)NCc2ccc(/C=N/NC(=O)c3c(C)nc4ccccn34)o2)cc1	.	.	10.7	.	.	27.5
COc1ccc2nc(NC(=O)C(NS(=O)(=O)c3cccs3)C(C)C)sc2c1 (centres undefined)	0.4	55.1*	-1.6	63.4*	0.4	0.9
CCOc1ccc(C(=O)Nc2cccc(-c3cc4ccccc4oc3=O)c2)cc1[N+](=O)[O-]	0.3	81.5*	.	65.2*	0.2	.
Cc1c(CCOC(=O)CC23CC4CC(CC(C4)C2)C3)sc[n+]1Cc1ccccc1	1.2	-4.2	21.2	-20.4	1	-2.5
Cc1cc(O)c(C(C)C)cc1NC(=O)c1cccc(Cl)c1	0.4	60.1*	.	55.7*	0.4	.
CC(C)OC(=O)CSc1nnc(-c2cccnc2)n1N	1.1	-6.1	-13.4	-8.2	1.1	-4.1
COc1ccc(CCNC(=O)C2CCCN(S(=O)(=O)c3cnc[nH]3)C2)cc1OC (centres undefined)	0.3	73.3*	-15.8	71.0*	0.3	-1.9
Cn1c(=O)c2c(ncn2CCCNC2=CC(C)(C)CC(=O)C2)n(C)c1=O	1.2	-17.6	1.9	-23.3	1.2	-1.2
CCOC(=O)N1CCN(C(=O)c2ccc(CN(c3ccccc3)S(C)(=O)=O)cc2)CC1	0.5	24.0	-5.3	54.4*	0.8	9.5
COC(C(=O)Nc1ccc(S(=O)(=O)N2CCCCC2)cc1)c1ccccc1 (centres undefined)	0.2	46.1	-38.6	80.2*	0.5	-2.2
CC1CN(C(=S)NC(=O)c2ccc([N+](=O)[O-])cc2)CC(C)O1 (centres undefined)	0.9	10.0	.	9.8	0.9	.
COc1cccc(C(=O)Nc2ccc(NC(=O)C(C)(C)C)cn2)c1	1.1	-3.0	-12.1	-12.8	1	-3.9
C/C(=N\NC(=O)COc1ccc(C)cc1C(C)C)c1ccc(-n2ccnc2)cc1	.	.	41.1	.	.	2.9
CCOC(=O)C(Oc1ccc2c(-c3ccccc3)cc(=O)oc2c1C)c1ccccc1 (centres undefined)	.	.	9.7	.	.	-5.9
SMILES	CYP2C9 act	CYP2C19 inhib	CD11b adhes inh	CYP2C9 inh	CYP2C19 act	CD11b adhes enh
CC1(c2ccc(Cl)cc2)NC(=O)N(CC(=O)N2CCCC2)C1=O (centres undefined)	1.2	-5.3	-3.2	-18.0	1.1	-0.4
CCN(CC(=O)Nc1ccc2c(c1)OCCO2)S(=O)(=O)c1cccs1	0.2	62.4*	3.6	84.6*	0.4	2.9
CCCCS(=O)(=O)/C=C\C=C/S(=O)(=O)CCCC	0.9	14.2	-11.7	9.7	0.9	-6.3
Cc1ccc(S(=O)(=O)NCCC(=O)Nc2ccc3c(c2)OCO3)cc1	0.1	84.5*	-18.1	94.8*	0.2	-2.0
COc1ccc([N+](=O)[O-])cc1COc1cc(C)cc2oc(=O)cc(-c3ccccc3)c12	0.1	74.7*	12.4	91.7*	0.3	-0.9
O=C(NCC1CCCO1)c1ccc(COCC(F)(F)C(F)F)cc1 (centres undefined)	0.9	47.9	-14.3	13.0	0.5	0.7
COc1ccc(NC(=O)CSc2nnc(-c3cccs3)n2C)cc1OC	1.1	-9.4	-4.3	-5.2	1.1	-2.8
COC(=O)COc1ccc(S(=O)(=O)Nc2ccc3c(c2)OCO3)cc1	0.1	99.2*	-11.3	92.8*	0	5.3
COc1cc(C)c(S(=O)(=O)NCc2cccs2)cc1C	0.3	98.6*	12.7	66.3*	0	-1.9
COc1ccc(NC(=O)CSc2nncn2C)c([N+](=O)[O-])c1	0.9	1.1	-5.6	7.0	1	0.2
COc1ccc(CNC(=O)c2ccc(NS(=O)(=O)c3c(C)noc3C)cc2)cc1	0.4	-2.7	-10.7	58.2*	1	-2.7
O=C(c1cc(-c2ccccc2Cl)on1)N1CCN(C(=O)c2ccco2)CC1	2.2*	31.8	-7.3	-119.2	0.7	2.5
C=CCn1c(SCC(=O)c2[nH]c(C)c(C(=O)OCC)c2C)nc2scc(-c3ccc(OC)c(OC)c3)c2c1=O	.	.	11.8	.	.	27.0
CCOC(=O)c1c(N)sc2c(OC)c(Br)ccc12	0.4	1.8	6.6	63.2*	1	-1.2
CC(C)Cn1c(N)c(C(=O)CSc2ccc3c(c2)OCCO3)c(=O)n(C)c1=O	1	23.6	.	0.6	0.8	.
C=CCn1c(SCC(=O)NCc2ccccc2)nnc1C1CCCCC1	0.6	15.4	-20.3	40.4	0.8	2.3
CCOc1cc(C)c(S(=O)(=O)NC2CCCCC2)cc1C	0.6	71.9*	17.3	44.2	0.3	-2.6
CNC(=O)CN(C)S(=O)(=O)c1ccc(F)cc1	0.8	6.9	-11.3	20.8	0.9	-1.2
Cc1nc2ccc(NC(=O)Cc3ccc4c(c3)OCCO4)cc2s1	.	.	5.5	.	.	2.1
